Among the data in PubChem BioAssay AID1745853 (National Center for Advancing Translational Sciences (NCATS), 2022) are activity change, negative = inhibition values, retold here.

Hit rate of the full screen: of about 25,000 compounds, about 970 (3.9%) were called active. Roughly 8% stayed inconclusive and do not appear here. How the calls were made is not given here. Only a selection was taken, and actives are over-represented in it overall.

Experiment in all cases: Primary Screen for Target Class Profiling of Small Molecule Inhibitors of Methyltransferases
The target in test [1] is Catechol O-methyltransferase (Homo sapiens) (UniProt P21964). The settings on record: purified enzyme, MTase-Glo SAH luminescence; activity change, negative = inhibition: at 40 µM, stronger effect = lower value; outcome: 40 uM. An excerpt:
(§1) PI: Matthew D. Hall Ph.D. and Quinlin M. Hanson Ph.D.
(§2) National Center for Advancing Translational Sciences (NCATS)
(§3) National Institute of Health (NIH), Rockville, MD
(§4) Target class profiling (TCP) is a chemical biology approach amenable to investigating understudied biological targets. TCP is achieved by developing a generalizable assay platform and applying it to screen a curated set of compound libraries against representative members of a target class. Small molecule methyltransferases (SMMTase) are a subclass of methyltransferase that act on metabolites to modulate signaling pathways, metabolize xenobiotics, or balance the available methyl pool. We screened four curated libraries totaling 27,574 unique compounds against the SMMTases nicotinamide N-methyltransferase (NNMT), phenylethanolamine N-methyltransferase (PNMT), histamine N-methyltransferase (HNMT), glycine N-methyltransferase (GNMT), catechol O-methyltransferase (COMT), and guanidinoacetate N-methyltransferase (GAMT). The data generated by this TCP can be leveraged for informed tool molecule development. For example, in the associated publication we identified a chemotype of HNMT-selective inhibitors. Additionally, we identified a putative SMMTase-selective inhibitor with potential as a tool molecule for studying broader methyltransferase biology.
(§5) High-through put screening assays were developed at the National Center for Advancing Translational Science (NCATS) for the enzymes NNMT, PNMT, HNMT, GNMT, COMT, and GAMT. Enzymatic activity was measured as a function of SAM cofactor conversion using the MTase Glo kit (Promega) for all enzymes. All assays were performed in 1536-well format with substrates and SAM concentrations at KM values. Enzyme concentration and assay timing were optimized for 10-20% SAM conversion. Initial screening of 27,574 compounds was done as single-point assays using the highest compound concentration (40 uM). […] These compounds were replated in 11-point dose response and assayed against NNMT, PNMT, HNMT, GNMT, COMT, GAMT, and a counter-assay. The IC50 and efficacy (maximal response) values were determined for each dose-response curve. These values are also accounted for in the area under the curve (AUC) values.
(§6) PROTOCOL TABLE (as described by Inglese J, Shamu CE and Guy RK. 2007)
(§7) SEQUENCE No. (e.g., 1, 2, 3, etc.); […] (e.g., Cells, Incubation, Reagent, etc.); VALUE; DESCRIPTION.
(§8) 1; Reagent; 2 uL; SMMTase Enzyme (2x) in reaction buffer, columns 1- 48.
(§9) 2; Reagent; 1 uL; SAM (4x) in reaction buffer, columns 1-48.
(§10) 3; Controls; 23 nL; DMSO in column 4; sinefungin in DMSO (0 uM - 40 uM) in 7-point 1:2 dilution series (n = 2) in column 2.
(§11) 4; Compounds; 23 nL; Columns 5-48.
(§12) 5; Reagent; 1 uL; Substrate (4x) in reaction buffer, columns 2-48.
(§13) 6; Time; 20-30 min; Incubation.
(§14) 7; Reagent; 1 uL; MTase-Glo reagent (5X), columns 1-48.
(§15) 8; Time; 30 min; Incubation.
(§16) 9; Reagent; 5 uL; MTase-Glo Detection reagent, columns 1-48.
(§17) 10; Time; 30 min; Incubation, luminescence evolution.
(§18) 11; Detection; Luminescence; ViewLux uHTS Microplate Imager (PerkinElmer).
(§19) NOTES (numbers refer to Sequence numbers above)
(§20) 1, 2, 5. White Medium Binding Greiner 1536-well plates (Cat #789175-F, Greiner Bio-One, Monroe, NC); Reaction buffer: 50 mM Tris, pH 8.0, 3 mM MgCl2, 1 mM EDTA, 50 mM NaCl, 1 mM DTT, and 0.1 mg/mL BSA. Evaporation was prevented by covering assay plates with metal lids containing holes to allow gas diffusion.
(§21) 1. Six SMMTase were profiled: HNMT, GNMT, PNMT, COMT, NNMT, GAMT
(§22) 5. The corresponding substrate was used for each enzyme: HNMT - 5.3 uM Histamine; GNMT - >500 uM Glycine; PNMT - 16.2 uM Norephinephrine; COMT - 13.7 uM Norephinephrine; NNMT - 3.8 uM Nicotinamide; GAMT - 2.5 uM Guanidinoacetate.6, 8, 10. Room temperature
(§23) 6. Final reaction conditions: 10 nM COMT, 5 uM SAM, 15 uM norepinephrine, 50 mM Tris, pH 8.0, 3 mM MgCl2, 1 mM EDTA, 50 mM NaCl, 1 mM DTT, and 0.1 mg/mL BSA; refer to tables 2 and S1 for specific timing.
8. […]

Test [2] has as its target Glycine N-methyltransferase (Homo sapiens) (UniProt Q14749). The settings on record: purified enzyme, MTase-Glo SAH luminescence; measured here: GNMT inhibition; at 40 µM; stronger effect = lower value.
Excerpt: as §1, §2, §3, §4, §5, §6, §7, §8, §9, §10, §11, §12, §13, §14, §15, §16, §17, §18, §19, §20, §21, §22, §23
8. […]

Test [3] has as its target Guanidinoacetate N-methyltransferase (Homo sapiens) (UniProt Q14353). The settings on record: purified enzyme, MTase-Glo SAH luminescence; measured here: GAMT inhibition; at 40 µM; stronger effect = lower value.
Excerpt: as §1, §2, §3, §4, §5, §6, §7, §8, §9, §10, §11, §12, §13, §14, §15, §16, §17, §18, §19, §20, §21, §22, §23
8. […]

For test [4], the target named is Histamine N-methyltransferase (Homo sapiens) (UniProt P50135). The settings on record: purified enzyme, MTase-Glo SAH luminescence; measured here: HNMT inhibition; at 40 µM; stronger effect = lower value.
Chain of Histamine N-methyltransferase (Homo sapiens) (P50135 whole entry, looked up): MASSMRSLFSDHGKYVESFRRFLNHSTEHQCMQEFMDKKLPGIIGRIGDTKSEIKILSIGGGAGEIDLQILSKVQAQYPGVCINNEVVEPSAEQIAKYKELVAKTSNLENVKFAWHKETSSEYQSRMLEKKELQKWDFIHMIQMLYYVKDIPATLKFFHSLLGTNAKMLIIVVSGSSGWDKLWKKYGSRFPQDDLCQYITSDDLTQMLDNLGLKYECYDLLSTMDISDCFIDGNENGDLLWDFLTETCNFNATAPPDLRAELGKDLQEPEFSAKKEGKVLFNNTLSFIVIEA
Excerpt: as §1, §2, §3, §4, §5, §6, §7, §8, §9, §10, §11, §12, §13, §14, §15, §16, §17, §18, §19, §20, §21, §22, §23
8. […]

In test [5] the target is Nicotinamide N-methyltransferase (Homo sapiens) (UniProt P40261). The note with it: purified enzyme, MTase-Glo SAH luminescence; measured here: NNMT inhibition; at 40 µM; stronger effect = lower value.
Chain of Nicotinamide N-methyltransferase (Homo sapiens) (P40261 whole entry, looked up): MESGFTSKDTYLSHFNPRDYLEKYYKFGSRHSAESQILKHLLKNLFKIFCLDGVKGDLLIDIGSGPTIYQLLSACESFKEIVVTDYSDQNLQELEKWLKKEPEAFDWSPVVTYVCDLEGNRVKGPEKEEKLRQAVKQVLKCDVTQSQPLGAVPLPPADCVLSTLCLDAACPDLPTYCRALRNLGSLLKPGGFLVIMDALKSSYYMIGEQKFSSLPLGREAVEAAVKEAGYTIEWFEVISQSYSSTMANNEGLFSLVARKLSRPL
Excerpt: as §1, §2, §3, §4, §5, §6, §7, §8, §9, §10, §11, §12, §13, §14, §15, §16, §17, §18, §19, §20, §21, §22, §23
8. […]

Test [6] has as its target Phenylethanolamine N-methyltransferase (Homo sapiens) (UniProt P11086). The settings on record: purified enzyme, MTase-Glo SAH luminescence; measured here: PNMT inhibition; at 40 µM; stronger effect = lower value.
Excerpt: as §1, §2, §3, §4, §5, §6, §7, §8, §9, §10, §11, §12, §13, §14, §15, §16, §17, §18, §19, §20, §21, §22, §23
8. […]
On the % scale 0 is the no-effect control and ±100 the full control effect.

Chain of Glycine N-methyltransferase (Homo sapiens) (Q14749 whole entry, looked up): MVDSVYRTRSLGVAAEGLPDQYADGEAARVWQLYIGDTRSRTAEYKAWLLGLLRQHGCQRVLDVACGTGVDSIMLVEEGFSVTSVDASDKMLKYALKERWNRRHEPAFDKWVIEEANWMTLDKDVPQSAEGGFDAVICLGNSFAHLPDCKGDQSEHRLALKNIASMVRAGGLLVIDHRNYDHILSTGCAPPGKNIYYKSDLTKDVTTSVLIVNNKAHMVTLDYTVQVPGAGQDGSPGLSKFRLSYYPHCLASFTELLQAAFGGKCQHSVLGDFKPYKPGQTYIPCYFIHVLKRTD
Chain of Catechol O-methyltransferase (Homo sapiens) (P21964 whole entry, looked up): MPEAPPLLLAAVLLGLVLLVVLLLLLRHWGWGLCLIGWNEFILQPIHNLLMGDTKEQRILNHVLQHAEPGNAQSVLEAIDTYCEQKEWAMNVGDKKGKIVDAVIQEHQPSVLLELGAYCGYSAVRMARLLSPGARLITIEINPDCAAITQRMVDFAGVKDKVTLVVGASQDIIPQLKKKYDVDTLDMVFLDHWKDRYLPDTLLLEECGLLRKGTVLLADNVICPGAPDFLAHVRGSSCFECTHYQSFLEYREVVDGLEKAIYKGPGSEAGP
Chain of Phenylethanolamine N-methyltransferase (Homo sapiens) (P11086 whole entry, looked up): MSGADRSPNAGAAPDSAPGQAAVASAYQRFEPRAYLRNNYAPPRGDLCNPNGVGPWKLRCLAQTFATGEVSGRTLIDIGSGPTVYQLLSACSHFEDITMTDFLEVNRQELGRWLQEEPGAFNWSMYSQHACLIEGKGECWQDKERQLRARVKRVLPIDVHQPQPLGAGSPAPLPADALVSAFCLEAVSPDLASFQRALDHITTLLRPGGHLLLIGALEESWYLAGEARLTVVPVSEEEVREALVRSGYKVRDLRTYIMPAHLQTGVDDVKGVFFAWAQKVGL

Consider `O=C(N[C@@H]1CN(C2CCOCC2)CC[C@@H]1CO)c1ccccc1`, for which the activity change, negative = inhibition in test [1] is -14.8% (inactive); in test [2] it was -7.11%; in test [3], -12.7%; in test [4], -6.52%; in test [5] it was -17.2%; in test [6], -14.2%.

As to `CN1C(=O)c2cc(C(=O)NCCc3cccs3)nn2CC1(C)C(=O)NCc1ccc(F)cc1` (centres undefined), the activity change, negative = inhibition is 1.71% (inactive) in test [1]; 3.48% in test [2]; 0% in test [3]; -2.18% in test [4]; 9.12% in test [5]; 3.02% in test [6].

As for `CCCn1c(=O)c2ccc(C(=O)NC(C)CC)cc2n2c(=O)n(CC(=O)Nc3ccccc3)nc12` (centres undefined), the activity change, negative = inhibition is -0.37% (inactive) in test [1]; 0.266% in test [2]; 3.33% in test [3]; 0.842% in test [4]; -0.601% in test [5]; 3.03% in test [6].

`Cc1cc2c(F)c(Oc3ncnn4cc(OCC(C)O)c(C)c34)ccc2[nH]1` (centres undefined): the activity change, negative = inhibition in test [1] was 3.68% (inactive); in test [2], 3.84%; in test [3], 9.85%; in test [4] it was 8.7%; in test [5], -17.3%; in test [6], -3.09%.

In the case of `CN(CCc1ccccn1)c1ncccc1CNC(=O)C1CCc2ccccc21` (centres undefined), the activity change, negative = inhibition was -4.9% (inactive) in test [1]; -5.71% in test [2]; -6.23% in test [3]; -3.62% in test [4]; -10.6% in test [5]; -5.62% in test [6].

In the case of `CCCN1C(=O)c2c(C(=O)NCc3ccc(OC(C)C)cc3)ncn2CC1(C)C(=O)NCc1ccccc1` (centres undefined), the activity change, negative = inhibition is 7.93% (inactive) in test [1]; 0.786% in test [2]; 0% in test [3]; 10.9% in test [4]; 0.527% in test [5]; 8.93% in test [6].

Consider `COc1ccc(CN2C(=O)c3ccc(-c4ccco4)n3CC2(C)C(=O)NC2CCCCCC2)cc1` (centres undefined), for which the activity change, negative = inhibition in test [1] is -2.99% (inactive); in test [2], -14.7%; in test [3], 0.968%; in test [4] it was -7.66%; in test [5], -8.88%; in test [6] it was -4.52%.

For the compound `O=C(CCc1nnc2n(Cc3ccc(Cl)cc3)c(=O)c3ccccc3n12)N1CCN(c2ccccc2F)CC1`, the activity change, negative = inhibition in test [1] was -4.23% (inactive); in test [2], -7.84%; in test [3], 3.64%; in test [4], -1.5%; in test [5], -3.97%; in test [6] it was -4.97%.

For the compound `CNC(=O)c1ccccc1Nc1nc(Nc2ccc(N3CCOCC3)cc2OC)ncc1Cl`, the activity change, negative = inhibition was 1.38% (inactive) in test [1]; -17.4% in test [2]; 6.33% in test [3]; -0.939% in test [4]; -26.5% in test [5]; -6.85% in test [6].

As for `CC(F)(F)CN1CCOc2c(nn(-c3ccccc3Cl)c2-c2ccc(Cl)cc2)C1=O`, the activity change, negative = inhibition in test [1] is -4.89% (active); in test [2] it was -72.3%; in test [3], -2.43%; in test [4], -6.67%; in test [5], -49.1%; in test [6], -14.4%.

As for `CCCn1c(=O)c2ccc(C(=O)NC3CCCC3)cc2n2c(=O)n(Cc3ccc(F)cc3Cl)nc12`, the activity change, negative = inhibition in test [1] was -1.77% (inactive); in test [2], -1.81%; in test [3] it was -0.898%; in test [4], 5.95%; in test [5], -5.65%; in test [6], -1.78%.

For the compound `Cc1cnc(-c2ccccc2)n1CCNC(=O)CCC1CCCC1`, the activity change, negative = inhibition in test [1] was -2.65% (inactive); in test [2] it was -4.13%; in test [3] it was -6.61%; in test [4], -3.82%; in test [5], -12.7%; in test [6], -3.43%.

Take `COc1cc(C)c(C(=O)Oc2cc(C)c(C(=O)Oc3cc(C)c(C(=O)NC(C)C(=O)O)c(O)c3)c(O[C@@H]3O[C@H](CO)[C@@H](O)[C@H](O)[C@H]3OC(C)=O)c2)c(OC)c1` (some centres undefined): the activity change, negative = inhibition in test [1] was -0.843% (inactive); in test [2] it was -0.029%; in test [3] it was 0.21%; in test [4], 6.89%; in test [5], -10.4%; in test [6] it was -0.399%.

Take `COc1ccccc1CN[C@H]1[C@H](O)[C@@H](N2CCN(c3ccccc3OC)CC2)[C@@H]2OC[C@H]1O2`: the activity change, negative = inhibition in test [1] is 1.34% (inactive); in test [2], -1.49%; in test [3], -8.26%; in test [4], 2.36%; in test [5] it was -0.669%; in test [6], 2.62%.
